These results are taken from ChEMBL document CHEMBL1961873, “Compounds: GSK PKIS; Assays: Nanosyn kinase panel” (2012).

Sequence of MAP kinase-activated protein kinase 3 (Homo sapiens) (Q16644 whole entry, looked up): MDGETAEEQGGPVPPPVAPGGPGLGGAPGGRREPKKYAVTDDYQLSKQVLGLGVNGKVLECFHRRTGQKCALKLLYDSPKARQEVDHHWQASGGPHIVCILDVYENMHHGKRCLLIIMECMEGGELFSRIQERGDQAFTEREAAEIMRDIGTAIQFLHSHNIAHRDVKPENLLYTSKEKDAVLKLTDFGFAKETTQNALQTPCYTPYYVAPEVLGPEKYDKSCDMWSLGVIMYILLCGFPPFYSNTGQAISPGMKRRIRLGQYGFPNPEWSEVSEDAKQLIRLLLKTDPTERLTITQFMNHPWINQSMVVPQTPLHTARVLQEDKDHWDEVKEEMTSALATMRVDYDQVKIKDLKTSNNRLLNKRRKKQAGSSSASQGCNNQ
Sequence of MAP kinase-activated protein kinase 2 (Homo sapiens) (P49137 whole entry, looked up): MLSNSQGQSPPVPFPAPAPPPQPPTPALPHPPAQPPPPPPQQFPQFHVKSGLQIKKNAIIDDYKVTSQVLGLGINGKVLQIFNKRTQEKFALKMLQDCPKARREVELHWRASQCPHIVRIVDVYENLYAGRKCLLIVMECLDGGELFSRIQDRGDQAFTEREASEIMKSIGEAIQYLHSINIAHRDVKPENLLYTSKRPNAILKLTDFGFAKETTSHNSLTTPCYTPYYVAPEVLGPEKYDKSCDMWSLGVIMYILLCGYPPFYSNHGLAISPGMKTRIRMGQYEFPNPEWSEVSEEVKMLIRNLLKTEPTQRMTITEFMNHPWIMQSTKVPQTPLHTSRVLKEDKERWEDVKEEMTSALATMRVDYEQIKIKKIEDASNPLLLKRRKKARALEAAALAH

One experiment has as its target T1, Serine/threonine-protein kinase DCLK2 (Homo sapiens) (UniProt Q8N568).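 Further: each value is a mean percent inhibition of DCLK2.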
T1 sequence (whole entry): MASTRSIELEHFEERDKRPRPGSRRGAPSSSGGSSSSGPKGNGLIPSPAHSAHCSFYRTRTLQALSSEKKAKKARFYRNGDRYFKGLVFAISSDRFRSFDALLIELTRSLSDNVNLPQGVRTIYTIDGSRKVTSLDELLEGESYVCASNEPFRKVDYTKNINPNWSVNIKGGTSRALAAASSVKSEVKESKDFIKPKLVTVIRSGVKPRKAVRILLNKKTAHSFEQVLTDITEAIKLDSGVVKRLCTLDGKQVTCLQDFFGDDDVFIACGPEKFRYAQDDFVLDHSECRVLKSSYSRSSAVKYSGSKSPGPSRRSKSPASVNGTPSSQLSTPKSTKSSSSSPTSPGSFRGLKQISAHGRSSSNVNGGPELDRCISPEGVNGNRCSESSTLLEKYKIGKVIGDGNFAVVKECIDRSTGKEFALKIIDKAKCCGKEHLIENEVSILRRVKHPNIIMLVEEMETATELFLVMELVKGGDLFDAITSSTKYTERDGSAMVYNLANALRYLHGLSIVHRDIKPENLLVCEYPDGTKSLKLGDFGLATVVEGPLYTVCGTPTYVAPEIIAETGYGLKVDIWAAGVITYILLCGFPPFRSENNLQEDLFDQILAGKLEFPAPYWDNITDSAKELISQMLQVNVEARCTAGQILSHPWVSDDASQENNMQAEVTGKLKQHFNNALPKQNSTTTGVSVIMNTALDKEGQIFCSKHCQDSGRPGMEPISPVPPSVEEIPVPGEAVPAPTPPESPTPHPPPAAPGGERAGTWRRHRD
The note with it: at 1 µM.
As usually defined, the inhibition is the change of the read-out against control, counted positive when it falls. On to `COc1cccc(COc2cc(-n3cnc4ccccc43)sc2C(N)=O)c1`, for which the inhibition was found to be 0.3%.

Regarding `COc1cc(C=NNc2ncnc3c2cnn3Cc2ccccc2)ccc1O`, the inhibition was -3.02%.

Take `CCn1c(-c2nonc2N)nc2c(C#CC(C)(C)O)nc(O[C@@H](CN)c3ccccc3)cc21`: the inhibition came to 18.5%.

Turning to `COc1cc2c(cc1Nc1nc(Nc3ccsc3C(N)=O)c3cc[nH]c3n1)N(C(=O)CN(C)C)CCC2`, the inhibition was 0.34%.

`NS(=O)(=O)c1ccc(N/C=C2\C(=O)Nc3ccc4ncsc4c32)cc1`: the inhibition was determined as 5.55%.

As to `Nc1nonc1-c1nc2cnccc2n1C1CCCCC1`, the inhibition was 1.52%.

With `COc1cccc(-n2ncc3c(N/N=C/c4ccncc4)ncnc32)c1`, the inhibition was found to be 1.8%.

Take `Cc1cc(-c2ccco2)cc(C)c1/C=C/c1cncc(-c2nn[nH]n2)c1`: the inhibition stood at 0.25%.

On to `CCn1c(-c2nonc2N)nc2c(C#CC(C)(C)O)ncc(OCC3CCNCC3)c21`, for which the inhibition is -1.26%.

Take `Fc1ccc(-c2ncn(C3CCNCC3)c2-c2ccnc(Oc3ccccc3)n2)cc1`: the inhibition is -2.43%.

As to `NS(=O)(=O)c1ccc(-c2ccc3c(NC(=O)C4CC4)n[nH]c3c2)cc1`, the inhibition was found to be 0.39%.

In the case of `CCn1c(-c2nonc2N)nc2c(C#CCN)ncc(OCCCN)c21`, the inhibition is -0.65%.

Turning to `NC(=O)c1sc(-n2cnc3cc(C(F)(F)F)ccc32)cc1OCc1ccccc1Br`, the inhibition stood at 2.52%.

As for `CCn1c(-c2nonc2N)nc2c(C#CC(C)(C)O)ncc(OC[C@@H]3CCCN3)c21`, the inhibition stood at 2.93%.

A further experiment addresses MAP kinase-activated protein kinase 2 (Homo sapiens) (UniProt P49137). The note with it: at 0.1 µM.
`COc1cccc(COc2cc(-n3cnc4ccccc43)sc2C(N)=O)c1`: the inhibition was -0.08%.

Consider `COc1cc(C=NNc2ncnc3c2cnn3Cc2ccccc2)ccc1O`, for which the inhibition is -2.2%.

As for `CCn1c(-c2nonc2N)nc2c(C#CC(C)(C)O)nc(O[C@@H](CN)c3ccccc3)cc21`, the inhibition was -0.97%.

Take `COc1cc2c(cc1Nc1nc(Nc3ccsc3C(N)=O)c3cc[nH]c3n1)N(C(=O)CN(C)C)CCC2`: the inhibition is -0.32%.

As to `NS(=O)(=O)c1ccc(N/C=C2\C(=O)Nc3ccc4ncsc4c32)cc1`, the inhibition is 2.68%.

As for `Nc1nonc1-c1nc2cnccc2n1C1CCCCC1`, the inhibition is -1.18%.

As to `COc1cccc(-n2ncc3c(N/N=C/c4ccncc4)ncnc32)c1`, the inhibition was determined as 2.5%.

`Cc1cc(-c2ccco2)cc(C)c1/C=C/c1cncc(-c2nn[nH]n2)c1`: the inhibition turned out to be 0.52%.

In the case of `CCn1c(-c2nonc2N)nc2c(C#CC(C)(C)O)ncc(OCC3CCNCC3)c21`, the inhibition turned out to be 0.79%.

Consider `Fc1ccc(-c2ncn(C3CCNCC3)c2-c2ccnc(Oc3ccccc3)n2)cc1`, for which the inhibition was found to be 0.07%.

With `NS(=O)(=O)c1ccc(-c2ccc3c(NC(=O)C4CC4)n[nH]c3c2)cc1`, the inhibition turned out to be 1.09%.

On to `CCn1c(-c2nonc2N)nc2c(C#CCN)ncc(OCCCN)c21`, for which the inhibition was -0.73%.

Consider `NC(=O)c1sc(-n2cnc3cc(C(F)(F)F)ccc32)cc1OCc1ccccc1Br`, for which the inhibition came out at 0.61%.

With `CCn1c(-c2nonc2N)nc2c(C#CC(C)(C)O)ncc(OC[C@@H]3CCCN3)c21`, the inhibition was -0.56%.

The next experiment shares this target. The following applies: at 1 µM.
With `COc1cccc(COc2cc(-n3cnc4ccccc43)sc2C(N)=O)c1`, the inhibition was -1.3%.

`COc1cc(C=NNc2ncnc3c2cnn3Cc2ccccc2)ccc1O`: the inhibition was -2.27%.

For `CCn1c(-c2nonc2N)nc2c(C#CC(C)(C)O)nc(O[C@@H](CN)c3ccccc3)cc21`, the inhibition was -1%.

Turning to `COc1cc2c(cc1Nc1nc(Nc3ccsc3C(N)=O)c3cc[nH]c3n1)N(C(=O)CN(C)C)CCC2`, the inhibition is -2.2%.

For the compound `NS(=O)(=O)c1ccc(N/C=C2\C(=O)Nc3ccc4ncsc4c32)cc1`, the inhibition amounted to 2.48%.

With `Nc1nonc1-c1nc2cnccc2n1C1CCCCC1`, the inhibition is -1.08%.

For `COc1cccc(-n2ncc3c(N/N=C/c4ccncc4)ncnc32)c1`, the inhibition came out at 1.87%.

`Cc1cc(-c2ccco2)cc(C)c1/C=C/c1cncc(-c2nn[nH]n2)c1`: the inhibition was 0.01%.

For `CCn1c(-c2nonc2N)nc2c(C#CC(C)(C)O)ncc(OCC3CCNCC3)c21`, the inhibition turned out to be 1.63%.

On to `Fc1ccc(-c2ncn(C3CCNCC3)c2-c2ccnc(Oc3ccccc3)n2)cc1`, for which the inhibition was -0.82%.

As for `NS(=O)(=O)c1ccc(-c2ccc3c(NC(=O)C4CC4)n[nH]c3c2)cc1`, the inhibition worked out at 0.96%.

For the compound `CCn1c(-c2nonc2N)nc2c(C#CCN)ncc(OCCCN)c21`, the inhibition is -0.87%.

`NC(=O)c1sc(-n2cnc3cc(C(F)(F)F)ccc32)cc1OCc1ccccc1Br`: the inhibition amounted to 0.42%.

Consider `CCn1c(-c2nonc2N)nc2c(C#CC(C)(C)O)ncc(OC[C@@H]3CCCN3)c21`, for which the inhibition is -0.71%.

A further experiment concerns the target MAP kinase-activated protein kinase 3 (Homo sapiens) (UniProt Q16644). The note with it: at 0.1 µM.
Take `COc1cccc(COc2cc(-n3cnc4ccccc43)sc2C(N)=O)c1`: the inhibition was 2.28%.

Regarding `COc1cc(C=NNc2ncnc3c2cnn3Cc2ccccc2)ccc1O`, the inhibition was -2.35%.

Regarding `CCn1c(-c2nonc2N)nc2c(C#CC(C)(C)O)nc(O[C@@H](CN)c3ccccc3)cc21`, the inhibition is -3.02%.

`COc1cc2c(cc1Nc1nc(Nc3ccsc3C(N)=O)c3cc[nH]c3n1)N(C(=O)CN(C)C)CCC2`: the inhibition came to 6.83%.

Regarding `NS(=O)(=O)c1ccc(N/C=C2\C(=O)Nc3ccc4ncsc4c32)cc1`, the inhibition was 7.84%.

As to `Nc1nonc1-c1nc2cnccc2n1C1CCCCC1`, the inhibition was -2.2%.

As for `COc1cccc(-n2ncc3c(N/N=C/c4ccncc4)ncnc32)c1`, the inhibition stood at 3.62%.

Consider `Cc1cc(-c2ccco2)cc(C)c1/C=C/c1cncc(-c2nn[nH]n2)c1`, for which the inhibition was 1.42%.

In the case of `CCn1c(-c2nonc2N)nc2c(C#CC(C)(C)O)ncc(OCC3CCNCC3)c21`, the inhibition stood at 2.86%.

`Fc1ccc(-c2ncn(C3CCNCC3)c2-c2ccnc(Oc3ccccc3)n2)cc1`: the inhibition was 31.3%.

For the compound `NS(=O)(=O)c1ccc(-c2ccc3c(NC(=O)C4CC4)n[nH]c3c2)cc1`, the inhibition is 2.61%.

`CCn1c(-c2nonc2N)nc2c(C#CCN)ncc(OCCCN)c21`: the inhibition was -1.07%.

On to `NC(=O)c1sc(-n2cnc3cc(C(F)(F)F)ccc32)cc1OCc1ccccc1Br`, for which the inhibition was 1.71%.

For `CCn1c(-c2nonc2N)nc2c(C#CC(C)(C)O)ncc(OC[C@@H]3CCCN3)c21`, the inhibition was -0.39%.
